CHX counter – counter-screen for Shiga toxin inhibitors: cycloheximide protein synthesis inhibition; cell reporter, cycloheximide protein synthesis inhibition counterscreen; max response, %; actives 12% (n = 300,000); AID 2314; in the data active = max response mostly above about 13%, no sharp cut-off; inactive = mostly below about 14%; also: read at 38.3 µM for the half of the compounds with a filed dose; 0% is about no effect
AmpC inh detg – blocks E. coli AmpC beta-lactamase in detergent assay | P00811 | AmpC hydrolysis of nitrocefin, absorbance 480 nm, 0.01% Triton | actives 0.041% (n = 370,000) | Potency, µM (series often up to 114 µM), without a hit: top-dose activity change, negative = inhibition, actives largely listed as inhibitors;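 also: potency is read from the fitted curve at half-maximal effect; 0% = no-compound wells and -100% = no-enzyme wells; nearly all actives have a fitted effect of over 25% in size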
Target sequence (P00811 whole entry, looked up): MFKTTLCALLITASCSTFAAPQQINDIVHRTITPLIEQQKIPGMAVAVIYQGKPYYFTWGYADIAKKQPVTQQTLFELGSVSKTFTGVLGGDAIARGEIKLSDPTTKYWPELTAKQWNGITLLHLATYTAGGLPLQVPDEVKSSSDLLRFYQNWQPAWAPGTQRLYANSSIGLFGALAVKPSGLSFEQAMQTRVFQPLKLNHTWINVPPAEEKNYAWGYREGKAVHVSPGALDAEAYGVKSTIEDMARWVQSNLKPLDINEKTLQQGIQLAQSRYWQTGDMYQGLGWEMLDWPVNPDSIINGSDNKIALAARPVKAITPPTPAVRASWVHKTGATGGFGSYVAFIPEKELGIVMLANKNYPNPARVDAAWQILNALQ
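AmpC (5.3 nM in the dispensed reagent) in 20 mM phosphate pH 7.0 with 0.01% (detergent screen) or 0.0001% Triton X-100 was preincubated with compounds for 15 min at room temperature. Nitrocefin was then added from an 800 uM solution, and hydrolysis was followed at 480 nm.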
AmpC no deterg – inhibitors of E. coli AmpC beta-lactamase without detergent. AmpC nitrocefin hydrolysis, absorbance 480 nm, 0.0001% Triton. actives 0.52% (n = 330,000). Potency, µM (top dose mostly 57.1 µM), inactives show at the highest dose activity change, negative = inhibition, hits mostly inhibitors. P00811;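 also: potency is read from the fitted curve at half-maximal effect; plate controls were no compound for no effect and no enzyme for full effect; nearly all actives have a fitted effect of over 20% in size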
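20 mM phosphate pH 7.0 + 0.01% (detergent screen) or 0.0001% Triton X-100; 5.3 nM AmpC reagent; cpd preinc 15 min RT; nitrocefin (800 uM stock) to start; A480 q20 s × 4 min; Activity was normalised to no-enzyme and no-compound control wells.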
Shiga toxin inh – blocks Shiga toxin action in Vero cells; Vero cells, Shiga toxin protein synthesis inhibition reporter; inhibition, % at 38.7 µM; actives 9.2% (n = 290,000); in the data active = inhibition mostly above about 28%, no sharp cut-off; inactive = mostly below about 43%; also: 0% is about no effect
NS1 inh – blocks influenza NS1 protein function; Potency, µM (doses to about 46.1 µM), for the others: at the highest dose activity, positive = more growth; actives 0.4% (n = 270,000); calls by dose curve; also: potency is read from the fitted curve at half-maximal effect; actives are rising curves; nearly all actives have a fitted effect of over 50% in size
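A cell-based growth assay was used: compounds that relieve NS1-induced slow growth of budding yeast raise OD600. Assay medium was yeast nitrogen base with ammonium sulphate and -URA supplement, pH 6.0, with 2% galactose.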
NS1 inh valid – influenza NS1 function inhibition validation | shares compounds with NS1 inh | influenza NS1 function cell assay, 15-point titration | activity change, negative = inhibition, % at 32.9 µM | 1,400 tested, under 10 active | AID 492980; calls by dose curve; also: 0% is about no effect
PR8 titer – influenza virus titer reduction, NS1 project; shares compounds with NS1 inh; MDCK infected influenza A/PR/8/34, virus titer TCID50; hits give low values; virus titer (log TCID50), log10 TCID50 at 5 µM; actives 30% (n = 95); call rule not given here
Starred values were filed as active, the others as inactive; ? = inconclusive; nt = not tested or not shown. The entries come from a sample that favours hits as a whole. Unless noted, calls follow the shape of the dose curve; as a rule, active = well fitted curve in the direction sought with a large enough effect; inconclusive = small, poorly fitted or top-dose-only effect, or another doubt; inactive = no such curve, though single readings can be large; an effect the other way counts as inactive or inconclusive.

SMILES | CHX counter | AmpC inh detg | AmpC no deterg | Shiga toxin inh | NS1 inh | NS1 inh valid | others
CC(=O)c1cc2c(cc1NC(=O)c1ccco1)OCCO2 | 10 | 4% | -12% | 15 | -1% | nt
Cn1cnc(C(=O)NCc2ccccc2)c1C(=O)NCc1ccccc1 | nt | nt | 74% | nt | nt | nt
CCCCC1=CC2=CC(=O)C(C)(OC(=O)CC)C(=O)C2=CN1CCOC (stereo unspecified) | -4 | -2% | 43% | -7 | ? | 8
COC(=O)[C@@]12CCCCN1[C@H](c1ccc(-c3ccc4c(c3)OCO4)cc1)[C@H]1C(=O)N(C)C(=O)[C@H]12 | nt | nt | 0% | nt | nt | nt
CCOc1ccc2nc(NC(=O)CN3C(=O)C4CCCCC4C3=O)sc2c1 (stereo unspecified) | nt | ? | 1% | nt | nt | nt
Cc1c(N=Cc2cccs2)c(=O)n(-c2ccccc2)n1C | 8 | 5% | 0% | 10 | 14µM* | 0
COc1ccc(CCN(C)C2CCCN(S(=O)(=O)c3ccccc3)C2)cc1OC (stereo unspecified) | -2 | 0% | 139% | -7 | 16% | nt
Cc1ccsc1C(=O)NC(C)c1ccc2c(c1)OCO2 (stereo unspecified) | -2 | ? | -17% | -2 | -8% | nt
COc1cc(C2CC(=O)Nc3c2c(=O)n(C)c(=O)n3C)cc(OC)c1OC (stereo unspecified) | nt | -6% | nt | nt | nt | nt
C/C=C/COC(=O)c1[nH]c2c(c1C)C(=O)CC(c1ccc(N(C)C)cc1)C2 (stereo unspecified) | 23* | ? | -6% | 20 | 13µM* | ?
N[C@H](CSSC[C@@H](N)C(=O)O)C(=O)O | -3 | nt | nt | -3 | nt | nt
Cc1ccc(NC(=O)CSc2nc(O)cc(=O)n2C)cc1 | -3 | ? | -33% | 16 | 11µM* | ?
Cc1ccc([N+](=O)[O-])cc1NC(=O)c1ccc2c(c1)OCO2 | 1 | -11% | -15% | 68 | 1% | nt
Cc1ccccc1NC(=O)C1C2/C=C\CCCCC21 (stereo unspecified) | -1 | -8% | -5% | 11 | -2% | nt
COc1cccc(C(=O)N/N=c2/oc3ccccc3cc2C(N)=O)c1 | -1 | 6% | -24% | -5 | -5% | nt
Nc1c(C(=O)NCc2ccco2)sc2nc(N3CCOCC3)c3c(c12)CCCC3 | -1 | -7% | 67% | -2 | 25µM* | 0
Cc1noc(NC(=O)c2ccccc2)c1C#N | -1 | 6% | 3% | -4 | 17% | nt
CCOC(=O)C1CCCN(C(=O)c2ccc3c(c2)N(C)C(=O)/C(=C/c2ccccc2Cl)S3)C1 (stereo unspecified) | -2 | -10% | 140% | -2 | -4% | nt
CC(=O)c1c(C)[nH]c2ccccc2c1=O | -3 | 2% | -18% | 2 | 2% | nt
O=C(Nc1nccs1)c1ccc2c(c1)C(=O)N(Cc1cccnc1)C2=O | -3 | -4% | -17% | 18 | 0% | nt
Cc1ccc(S(=O)(=O)Nc2ccc3nc(-c4cccn4C)[nH]c3c2)cc1 | 24* | 1% | -28% | 37* | 1.6µM* | -34 | PR8 titer=8.5
CCCOc1ccc(-c2nc(-c3ccc(N)cc3)cs2)cc1 | 68* | -2% | 22% | 62* | 13µM* | 4
Cc1cnc(NC(=O)CN(C)S(=O)(=O)c2ccc(Cl)cc2)s1 | 7 | -9% | -20% | 21 | 7.9µM* | 5
COc1cc(/C=C/C(=O)Nc2nnc(CC(C)C)s2)cc(OC)c1OC | 2 | -8% | 5% | 8 | ? | -4
CC1=C(C(=O)OC2CCCC2)C(c2c(Cl)cccc2Cl)CC(=O)N1 (stereo unspecified) | nt | 13% | nt | nt | nt | nt
SMILES | CHX counter | AmpC inh detg | AmpC no deterg | Shiga toxin inh | NS1 inh | NS1 inh valid | others
COc1ccc(NC(=O)CCCN2C(=O)C(c3ccccc3)Oc3cccnc32)c(OC)c1 (stereo unspecified) | 2 | -9% | 38% | -3 | -9% | nt
O=C(NCc1ccco1)c1ccccc1SCC(=O)N1CCCC1 | nt | 7% | -21% | nt | nt | nt
COc1ccccc1N(C(=O)CNC(=O)c1ccco1)C(C(=O)NCC1CCCO1)c1ccccc1 (stereo unspecified) | -4 | -4% | 19% | -3 | 2% | nt
Cc1csc(NC(=O)c2ccco2)n1 | -3 | -2% | 2% | -4 | -2% | nt
CC(N=Cc1c(O)[nH]c(=O)[nH]c1=O)c1ccccc1 (stereo unspecified) | 5 | 0% | 3% | -10 | 10µM* | 0
COc1ccc(Cc2nc3c4cnn(-c5cccc(F)c5)c4ncn3n2)cc1 | nt | 3% | nt | nt | nt | nt
CC(=O)OC1C2CCCC1C(N1CCCC1)CC2 (stereo unspecified) | 5 | 5% | -6% | -5 | ? | 0
O=C(c1ccc2c(c1)OCO2)[C@@H]1[C@@H]2C(=O)N(C3CCCCC3)C(=O)[C@@H]2C2c3ccccc3C=CN21 (stereo partly specified) | 6 | -2% | 11% | 21 | 13µM* | 9 | PR8 titer=7.7
O=C(C1=NN(c2ccccc2)C2C(=O)N(c3ccccc3Cl)C(=O)C12)c1ccccc1 (stereo unspecified) | -3 | 15% | -18% | 2 | 5.6µM* | -29 | PR8 titer=8
CN(C)c1ccc(NC(=O)CSCc2nc3c(nnn3Cc3ccc(F)cc3)c(=O)[nH]2)cc1 | 8 | -2% | -22% | 15 | 6.3µM* | -5 | PR8 titer=7.7
COc1cccc(CNC(=O)CCNC(=O)C2CCN(S(=O)(=O)c3ccccc3)CC2)c1 | -3 | -13% | 46% | 4 | -5% | nt
Nc1c(/C=C2/C=CC(=O)C(O)=C2)c(=O)nc2sc(CC(=O)N3CCCCC3)nn12 | 3 | 11% | -38% | -14 | 14µM* | -11
Cc1cnn(-c2cc(N/N=C/c3ccccc3Cl)ncn2)c1 | 2 | 7% | 23% | -11 | 14µM* | -14
O=C(N/N=C1\CCCc2ccccc21)c1cccc([N+](=O)[O-])c1 | 10 | ? | -32% | 33 | -3% | nt
O=C(CCCN1C(=O)C2CC=CCC2C1=O)Nc1cccc(F)c1 (stereo unspecified) | -1 | 9% | -13% | 23 | 3% | nt
Cc1cccc(-c2nc3c4ccccc4n(CC(=O)Nc4cccc(F)c4)c(=O)n3n2)c1 | nt | 6% | nt | nt | nt | nt
COc1cccc(CNCCSc2nnnn2C)c1OCc1ccc(F)cc1 | nt | -5% | nt | nt | nt | nt

Screens (PubChem BioAssay)
